mHTT-CaM PPI inh: mHTT-calmodulin interaction abrogation; P42858; inhibition, % at 15 µM; AID 1671202; AlphaScreen His-mHTT/GST-CaM binding, luminescence; 190,000 tested, 3.6% active;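 note: 0% = both proteins with DMSO and 100% = one protein alone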
Pf apPOL inh: Pf-apPOL DNA polymerase inhibition; AID 1794808; Recombinant Pf-apPOL, molecular beacon fluorescence, 1.5 h; 210,000 tested, 0.25% active; inhibition, % at 10 µM
* marks the source's active call; other numbers are inactive results; nt = no result given; ! = a repeat was not active. Compounds with a hit are over-represented: about 3.6% of the library has one in this group of screens. Cut-off read from the data, not from the text of the source: active = inhibition above about 50%; inactive = the rest.

SMILES	mHTT-CaM PPI inh	Pf apPOL inh
O=S(=O)(c1ccccc1)c1nc(-c2ccccc2Cl)oc1N1CCOCC1	4.0	0.6
C=CCc1cc(OC)ccc1OCC(O)CN1CCN(c2ccccc2F)CC1 (centres undefined)	14.3	0.7
Cc1nc(-c2cn(C)c3ncccc23)sc1C(=O)N1CCN(c2ccccc2)CC1	55.1*	-5.6
COc1cccc(C(=O)N2CCc3c(c(C(=O)NCc4ccccc4)nn3C)C2)c1	69.0*	-4.9
COc1cccc2c1OC(c1ccc(F)c(F)c1)N1N=C(c3ccco3)CC21 (centres undefined)	14.0	-18.0
COc1cc(C2C(C#N)=C(N)Oc3c2oc(CO)cc3=O)c([N+](=O)[O-])cc1OC (centres undefined)	22.0	4.2
O=C(COc1ccc(F)cc1)N1CCCC2(C1)Nc1ccccc1NC2=NC1CCCC1 (centres undefined)	86.3*	-3.6
Cc1nc(-c2cn(C(C)C)c3ncccc23)sc1C(=O)Nc1ccc(F)cc1	100.3*	-8.0
Cc1ccc(C(=O)N2CCN(S(=O)(=O)c3ccccc3)C2c2ccc(N(C)C)cc2)cc1 (centres undefined)	53.0*	1.7
O=C1C(N2CCOCC2)CCCN1Cc1ccccc1Cl (centres undefined)	-4.8	1.1
CCn1ccc2oc(C)c(C(=O)NCc3ccccc3)c2c1=O	-11.2	-1.9
Cc1ccc(CNC(=O)C2(C)CCCN(C(=O)NCc3ccccc3)C2)cc1 (centres undefined)	-5.9	1.9
CCn1c(SC)nnc1-c1nn(C)c2c1CN(C(=O)c1cc(C)cc(C)c1)CC2	9.7	-3.8
Cc1c(C)c2ccc(OCc3ccc(C(=O)O)o3)cc2oc1=O	-3.0	0.7
CN(C)CCn1c2c(c3ccccc31)CCCn1nnnc1-2	56.0*	-12.5
CC1(C)CC(=O)C2=C(C1)N=C1c3ccccc3C(=O)C1C2c1cc([N+](=O)[O-])ccc1O (centres undefined)	53.0*	-5.8
CC(C)=CCC/C(C)=C/CC(C)(C)CNCCN1CCNCC1	85.0*	-5.3
Brc1ncnc2nc[nH]c12	-5.5	nt
O=C(NC1CC1)c1ccc(OCC2CCCN2C(=O)c2ccc(F)c(F)c2)cc1 (centres undefined)	-4.5	-0.2
COc1cc(OC)cc(C2=Cc3ccccc3C(CC(=O)c3ccco3)N2c2ccc(-c3cncnc3)cc2)c1 (centres undefined)	97.3*	-6.1
COc1ccc(NC(=O)CCOc2ccccc2)c(OC)c1	2.3	-137.9
Cc1cccc(NC(=O)CN2C(=O)C(c3ccccc3)=NC23CCCCCC3)c1	-9.8	-3.9
O=C(NCc1ccccc1)c1nnn(-c2ccccc2)c1-c1ccncc1	-6.6	-6.1
Cc1cc2c(cc1C)N[C@]1(C[C@H]3CCCC(=O)N4CC[C@@H](C1)[C@@H]34)C(=NCc1ccccc1)N2	33.9	1.6
Cc1ccc(S(=O)(=O)N2CCC(CCNC(=O)NC(C)C)CC2)cc1	41.1	4.8
SMILES	mHTT-CaM PPI inh	Pf apPOL inh
COc1ccc(C(NC(C)=O)c2cc(Cl)c3cccnc3c2O)cc1 (centres undefined)	100.0*	6.8
Cc1nc2nc(SCC(=O)NCC3CCCO3)nn2c(C)c1Cc1ccccc1Cl (centres undefined)	15.0	2.1
O=C(Nc1nnc(-c2ccco2)o1)c1ccc([N+](=O)[O-])cc1	-9.1	-0.3
C[C@@H]1CC=C[C@H]2[C@H]1C(=O)N(Cc1ccccc1)[C@H]2c1ccc(C(F)(F)F)cc1	91.0*	-2.2
CN(C)c1ccc(/C=C2\C(=O)N(c3ccccc3)N=C2c2ccccc2)cc1	56.0*	-3.6
CCn1nc(C)c(Cc2c(C)nn(CC)c2C)c1C	0.0	-5.8
O=C(NCc1ccc(F)cc1F)C1CCN(c2cc(N3CCOCC3)ncn2)CC1	-6.2	-6.4
CCn1cc(-c2nc(C(=O)N3CCN(c4ccccc4)CC3)cs2)c2cccnc21	100.2*	-2.4
COCc1cc(C)[nH]c(=O)c1C1=NC(c2ccccc2)(c2ccccc2)c2ccccc2N1	35.0	-3.0
Cc1cc(-c2ccc(C)o2)c(C#N)c(SCC(N)=O)n1	3.2	-4.1
COc1ccc(C2CC(c3ccccc3OC)n3nc(N)nc3N2)cc1 (centres undefined)	2.1	-3.5
Cc1c(C(=O)Nc2ccccn2)sc2nc(-c3ccccc3)cn12	7.8	-24.1
Cc1ccc(N(Cc2ccc(C(=O)NCCSC(C)(C)C)cc2)S(C)(=O)=O)cc1C	-1.1	7.6
COc1ccc(C)cc1NC(=O)C1CC(=O)N(CCc2c[nH]c3ccc(Cl)cc23)C1 (centres undefined)	14.2	-2.0
CNC(=O)C1CC(=O)N(c2ccccc2OC)C1 (centres undefined)	3.0	-8.0
CC1=C(C(=O)Nc2ccccn2)C(c2ccccc2)C2=C(CCCC2=O)N1 (centres undefined)	-1.0	51.9*
COc1ccc(NS(=O)(=O)c2cccc(C(=O)Nc3ccc(C)cc3)c2)cc1	4.5	95.2*
O=C(Nc1cccc2ccccc12)c1ccoc1COc1ccccc1	-3.0	-11.6
CCOc1ccccc1C(=O)N1CCC2(CC1)NC(=O)c1ccc(Cl)cc1N2	18.4	-1.7
Cc1noc(C)c1CC(=O)N1CCCC2(C1)Nc1ccccc1NC2=NC(C)(C)C (centres undefined)	33.8	-2.0
O=c1c2nc(-c3ccc4c(c3)OCO4)cn2ccn1-c1cccc(Cl)c1	1.4	2.4
CCc1ccc(OCCNC(C)(C)C)cc1	-4.0	-2.9
O=C1CCCC(=O)N1c1ccc(N2CCC(O)(c3cccc(C(F)(F)F)c3)CC2)c([N+](=O)[O-])c1	93.0*	-21.0
CN(C)CCNC(=O)CC12CC3CC(C1)CC(c1ccccc1)(C3)C2	64.4*	-2.1
O=S(=O)(c1cccc2nsnc12)N1CCN(c2ccccn2)CC1	-7.6	2.2
SMILES	mHTT-CaM PPI inh	Pf apPOL inh
CCOc1ccc(N=C(NN)c2ccc3ccccc3n2)cc1	55.5*	-7.3
CC(=O)N(C)CC(=O)N1N=C(c2ccc(C)c(C)c2)CC1c1ccc(F)cc1 (centres undefined)	38.9	-0.5
CCCNC(=O)N1CCc2cn(CCOC)c3cccc(c23)C1	-5.8	-1.6
CCC(=O)NC(c1ccc(OC)c(OC)c1)c1ccc2cccnc2c1O (centres undefined)	100.0*	94.1*!
CCc1c(C)c(C#N)c2nc3ccccc3n2c1NCCO	-3.0	73.1*
CCOc1ccc(CN2CCC(C(=O)NCCc3ccccc3)CC2)cc1	-1.1	7.6
COc1cc(OC)c(C=Nc2ccccc2)cc1Br	4.0	-2.2
O=C(CCS(=O)(=O)c1ccccc1)NCc1cc(-c2ccc3c(c2)OCO3)on1	-6.5	0.0
CC1=NN(c2ccc(C(=O)O)cc2)C(=O)/C1=C/c1cccc([N+](=O)[O-])c1	-4.0	-7.6
OC(c1ccc2c(c1)OCO2)c1nccc2ccccc12 (centres undefined)	5.0	-6.6
CN(CC1CC(c2ccccc2)=NO1)C(=O)NC(C)(C)C (centres undefined)	-4.9	-4.8
O=C1c2c(O)cc(O)cc2OC(c2ccc(O)c(O)c2)C1O (centres undefined)	nt	-0.4
C=CCNc1ncnc2c1c(-c1ccccc1)cn2-c1ccc(F)cc1	15.0	-6.8
COc1ccc(-n2nc3c(c2NC(=O)c2cc(OC)c(OC)cc2[N+](=O)[O-])CSC3)cc1	31.0	3.5

Screens from PubChem BioAssay.
